Source: PubChem BioAssay (National Center for Advancing Translational Sciences (NCATS))
ELG1 repair inh = ELG1-dependent DNA repair inhibition. 330,000 tested, 2.3% active. HEK293T ELG1-luciferase reporter, luminescence, 16 h; DNA damage induced by 5-fluorouridine. Potency, µM (doses to about 46.1 µM), without a hit: at the top dose activity change, negative = inhibition, actives largely listed as inhibitors; also: potency is read from the fitted curve at half-maximal effect; nearly all actives have a fitted effect of over 55% in size
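5-Fluorouridine DNA damage + compound/DMSO, 2,000 cells/well, 16 h, 37 °C/5% CO2. ONE-Glo, 30 min RT, luminescence. Readout = decrease in reporter signal.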
IL-1B inflam inh = inflammasome signaling inhibition, IL-1 beta readout | THP-1 LPS/ATP IL-1B secretion, AlphaLISA, 16 h; hits give low values | activity change, % at 57.5 µM | 360,000 tested, 4.7% active | AID 743279; in the data active = activity change below about -50%; inconclusive = mostly about -30% to -49%
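Secreted IL-1B measured by AlphaLISA bead assay after 16 h compound exposure of THP-1 cells; compounds (final up to 57.5 uM) added 1 h before LPS (250 ng/mL) and ATP (1.25 mM) stimulation; lower signal means less secretion.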
RORgamma inh = blocks mouse ROR gamma transcriptional activity | Drosophila S2 Gal4-RORgamma UAS-luciferase reporter, 20 h | Potency, µM (doses to about 53.6 µM), for the others: top-dose activity change, negative = inhibition, hits mostly inhibitors | 310,000 tested, 5.4% active | AID 2551; also: potency is read from the fitted curve at half-maximal effect; nearly all actives have a fitted effect of over 60% in size
Target sequence (P51450 whole entry, looked up, the tested form may be a part): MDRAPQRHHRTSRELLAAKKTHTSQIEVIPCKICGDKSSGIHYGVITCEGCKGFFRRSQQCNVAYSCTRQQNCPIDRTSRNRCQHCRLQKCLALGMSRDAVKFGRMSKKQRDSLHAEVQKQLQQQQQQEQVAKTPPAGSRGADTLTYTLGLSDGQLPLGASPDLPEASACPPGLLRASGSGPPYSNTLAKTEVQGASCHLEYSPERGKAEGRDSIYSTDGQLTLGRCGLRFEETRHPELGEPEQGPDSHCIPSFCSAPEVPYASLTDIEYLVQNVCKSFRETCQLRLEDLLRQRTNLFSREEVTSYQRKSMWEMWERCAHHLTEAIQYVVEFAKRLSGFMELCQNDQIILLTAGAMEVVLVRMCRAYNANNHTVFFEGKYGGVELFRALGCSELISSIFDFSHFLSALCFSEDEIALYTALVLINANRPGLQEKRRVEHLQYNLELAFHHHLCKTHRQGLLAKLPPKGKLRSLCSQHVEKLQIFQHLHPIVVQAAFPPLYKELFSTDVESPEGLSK
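A Gal4/UAS one-hybrid system in insect cells: metallothionein-promoter Gal4–ROR gamma fusion plus Photinus luciferase reporter. Copper sulfate 700 uM final, 20 hr ambient incubation, luminescent detection after 10 min with reagent.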
Gal4-VP16 FLuc = inhibits Gal4-VP16 luciferase reporter, ROR gamma counter-screen | Drosophila S2 Gal4-VP16 UAS-luciferase, luminescence, 20 h | Potency, µM (top dose mostly 53.6 µM), inactives show at the top dose activity, negative = inhibition, hits mostly inhibitors | 310,000 tested, 3.5% active | AID 2546;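 also: Gal4-VP16 expression switched on by copper sulfate through the metallothionein promoter; potency is read from the fitted curve at half-maximal effect; nearly all actives have a fitted effect of over 50% in size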
DT40 TDP1 CPT = DT40-hTDP1 cell growth loss with CPT; chicken DT40 Tdp1-/-;hTDP1 cells + 20 nM CPT, ATP luminescence, 48 h; Potency, µM (series often up to 46.2 µM), for inactives: at the top dose activity change, negative = growth inhibition, usual class: inhibitors; 420,000 tested, 12% active; also: potency is read from the fitted curve at half-maximal effect; nearly all actives have a fitted effect of over 55% in size
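Chicken DT40 Tdp1-/- cells stably complemented with human TDP1 were seeded at 400 cells/well in medium containing 20 nM camptothecin, exposed to pin-transferred compounds, and grown at 37 °C for at least 48 hr. Viability was read as ATP luminescence.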
TDP1 cell noCPT = qHTS for Inhibitors of human tyrosyl-DNA phosphodiesterase 1 (TDP1): qHTS in cells in absence of CPT; DT40 Tdp1-/- hTDP1 cells, no CPT, ATP luminescence, 48 h; Potency, µM (highest dose often 46.2 µM), inactives show at the highest dose activity change, negative = growth inhibition, most hits filed as inhibitors; 420,000 tested, 15% active; also: potency is read from the fitted curve at half-maximal effect; nearly all actives have a fitted effect of over 55% in size
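Growth kinetics read by CellTiter-Glo luminescence after ≥48 hr at 37 °C. Cells: DT40 Tdp1-/- stably carrying human TDP1, 400 per well, compound exposure in the absence of CPT (DMSO vehicle).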
An asterisk follows results filed as active; u = inconclusive; x = no result shown. An excerpt weighted towards active compounds, which were near 21% of everything screened. Unless noted, calls follow the shape of the dose curve; as a rule, active = well fitted curve in the direction sought with a large enough effect; inconclusive = small, poorly fitted or top-dose-only effect, or another doubt; inactive = no such curve, though single readings can be large; an effect the other way counts as inactive or inconclusive. % is scaled to controls: 0 for no effect and ±100 for the full control effect.

SMILES	ELG1 repair inh	IL-1B inflam inh	RORgamma inh	Gal4-VP16 FLuc	DT40 TDP1 CPT	TDP1 cell noCPT
Cc1c(-c2cccc(NC(=O)c3cccs3)c2)nc2ncccn12	u	-7	u	1%	-19%	u
O=[N+]([O-])c1ccc(O)c(C=Nc2ccc3c(c2)OCO3)c1	9%	-11	5%	25%	-29%	-9%
Cc1cc(Nc2ccccc2C(=O)O)ccc1Cl	x	x	x	x	-9%	-24%
Cc1ccc(NC(=O)c2cc(=O)c3ccccc3o2)cc1S(=O)(=O)N1CCOCC1	23µM*	0	31%	10%	18µM*	12µM*
Cc1ccc(C2=NN(C(=O)c3cccs3)C(c3ccccc3O)C2)cc1 (configuration not stated)	-1%	-26	0%	-12%	u	u
O=C(Nc1nc2ccccc2s1)NC1CCCCC1	u	-11	13µM*	-46%	u	-22%
CCOC(=O)CSC1=C(C#N)C(c2ccc(C)s2)CC(=O)N1 (configuration not stated)	u	-18	3%	-7%	5.2µM*	3.3µM*
COc1ccc(-n2c(CCc3ccccc3)nnc2SCC(=O)c2ccccc2)cc1	-10%	-80*	-52%	-22%	u	u
CCCCCCS(=O)[C@H]1CS(=O)(=O)C[C@@H]1S(=O)CCCCCC (some centres not stated)	-8%	-14	5%	6%	23µM*	u
CC(=O)c1c(C)[nH]c(C(=O)CN2CCN(S(=O)(=O)c3ccccc3)CC2)c1C	0%	23	x	x	u	u
Cc1ccc(-n2c(SCc3ccc(C#N)cc3)nnc2-c2ccccn2)cc1	-4%	-25	30%	-8%	-17%	-20%
O=C1C2C3C=CC(CO)(O3)C2C(=O)N1c1ccc(-c2ccccc2)cc1 (configuration not stated)	u	x	6.3µM*	10µM*	x	x
COc1ccc(-c2[nH]ncc2/C=N\NC(=O)c2cccs2)cc1OC	0%	11	6%	3%	0%	0%
CC(=O)c1ccc(Nc2cc(C)nc3ccccc23)cc1	-19%	7	2%	-4%	12µM*	13µM*
COc1cc(NS(=O)(=O)c2ccc(-c3cc(C)no3)cc2)cc(OC)c1	x	x	x	x	1.8µM*	2.1µM*
Cc1cc(Cl)cc(Cl)c1CNc1c([N+](=O)[O-])c(=O)oc2ccccc12	2%	11	24%	-12%	u	16µM*
CN1CCN(CC(O)COc2ccc(C34CC5CC(CC(C5)C3)C4)cc2)CC1 (configuration not stated)	-15%	-99*	u	u	u	13µM*
COc1cccc(Oc2ccc(C(F)(F)F)cc2NC(=O)CN2C(=O)NC3(CCCC3)C2=O)c1	0%	-30	x	x	15µM*	u
CC(C)CN(C(=O)Cn1nnc(-c2ccc(Cl)cc2)n1)C1CCS(=O)(=O)C1 (configuration not stated)	x	3	x	x	0%	-12%
Cc1nc(C(=O)N2CCCC(C(=O)c3cccc(OC(C)C)c3)C2)cs1 (configuration not stated)	0%	14	u	-1%	10µM*	15µM*
Cc1ccc(S(=O)(=O)N2[C@H](CC(=O)c3ccc(Cl)c(Cl)c3)OC[C@@H]2C)cc1	x	23	x	x	u	u
CC[N+]1(CC(=O)c2ccc(Cl)cc2)CCCCC1	x	x	x	x	8%	-1%
COc1cc(/C=N/NC(=O)c2cccc(N3CCCC3=O)c2)ccc1O	28%	-12	-39%	-28%	-10%	-9%
COc1ccc(CNc2ncnc3ccc(-c4cccc(C#N)c4)cc23)c(OC)c1	x	x	34%	0%	u	26µM*
CCOc1ccc(CNCCSc2nnnn2C)cc1OC	x	x	x	x	2%	3%
Cn1c(=O)n(-c2ccc3c(c2)OCO3)c2nc(-c3ccc(Cl)cc3)nc(C(N)=O)c21	x	x	x	x	15%	u
